Experimental findings from the supplement of paper PMC9897528 are described below.

SMILES strings stand for the structures.
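Further: conidia screened in RPMI 1640 medium under 5% CO2, growth read by spectrophotometer, medium with 0.5% DMSO serving as the untreated reference.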

The test system of this test is Scedosporium aurantiacum CBS 136046. Description: growth inhibition relative to DMSO control (OD600); higher = more antifungal activity, active = 80 or more; extreme values may be limits of the assay. Conditions: 5 µM; 72 h; 37 °C.
As to `O=[N+]([O-])c1cn(Cc2nc(O)nc(O)c2Br)cn1`, the growth inhibition was 20.5% (inactive).

`COc1ccc(SC(=O)N[C@H](CCC(=O)O)C(=O)O)cc1`: the growth inhibition is 24.2% (inactive).

`CN(C)CCCNC(=O)c1ccc(-c2cc(O)c3ncccc3c2)cc1`: the growth inhibition was 11.4% (inactive).

With `NCCCc1ccccc1C(=O)Nc1ncc([N+](=O)O)s1`, the growth inhibition was 0% (inactive).

As to `CC(C)Cn1c(=O)n(C)c(=O)c2c(-c3cncn3C)n(Cc3cccc4ccccc34)nc21`, the growth inhibition is 29% (inactive).

Turning to `CC(Cc1ccccc1)C(=O)Nc1ccc(Cl)cc1C(=O)O` (stereo not drawn), the growth inhibition was 0% (inactive).

Regarding `CN(C)[C@@H]1C(=O)C(C(N)=O)=C(O)[C@@]2(O)C(=O)C3=C(O)c4c(O)c(NC(=O)CN5CCCC5)cc(F)c4C[C@H]3C[C@@H]12`, the growth inhibition is 0% (inactive).

`CN1c2ccc(Cl)cc2N(c2ccccc2)C(=O)c2cn(Cc3ccc(CN4CCOCC4)cc3)nc21`: the growth inhibition is 17.1% (inactive).

On to `CC(C)n1cnc2c(NCc3ccccc3)nc(NCc3ccccc3)nc21`, for which the growth inhibition was 39.6% (inactive).

For the compound `CC(=O)Oc1ccccc1C(=O)Nc1ncc([N+](=O)[O-])s1`, the growth inhibition is 12.7% (inactive).

For the compound `O=S(=O)(NCB(O)O)c1ccc(-c2nnn[nH]2)cc1C(F)(F)F`, the growth inhibition was 13.6% (inactive).

Regarding `O=C(N[C@H](CCS)C(=O)N[C@H](Cc1ccccc1)C(=O)O)c1cc2ccccc2[nH]1`, the growth inhibition was 23.5% (inactive).

As to `COC(=O)Nc1nc2c(C)cccc2[nH]1`, the growth inhibition was 0% (inactive).

On to `CCCCC(CC)CNC(=N)NC(=N)NCCCCCCNC(=N)NC(=N)NCC(CC)CCCC` (stereo not drawn), for which the growth inhibition is 85% (active).

Regarding `CN(C)c1[nH]c(=O)ncc1F`, the growth inhibition was 24.8% (inactive).

As to `NCc1ccc(S(N)(=O)=O)cc1`, the growth inhibition was 9.4% (inactive).

For the compound `O=C(NCc1cccc2ccccc12)c1cccs1`, the growth inhibition was 0% (inactive).

Consider `Nc1nc2c(ncn2COCCO)c(=O)[nH]1`, for which the growth inhibition was 11.1% (inactive).

On to `NC(=O)[C@@H]1CC[C@@H]2CN1C(=O)N2OS(=O)(=O)O`, for which the growth inhibition was 0% (inactive).

With `CCCCCCC1c2ccc(O)cc2Oc2cc(O)ccc21`, the growth inhibition is 4.47% (inactive).

Take `CC1(C)CC(NC(=O)C(=O)Nc2ccc(Cl)cc2)CC(C)(C)N1`: the growth inhibition is 8.43% (inactive).

Turning to `Cc1nc2ccc(Cl)cc2c(-c2ccccc2)c1CC(=O)O`, the growth inhibition was 14.2% (inactive).

`CC(=O)O[C@H]1C[C@@]2(C)[C@@H](C[C@@H](O)[C@H]3[C@@]4(C)CC[C@@H](O)[C@@H](C)[C@@H]4CC[C@@]32C)/C1=C(\CCC=C(C)C)C(=O)O`: the growth inhibition was 19.6% (inactive).

Consider `CNC(=O)C1O[C@@H](n2cnc3c(NCc4cccc(I)c4)nc(Cl)nc32)[C@H](O)[C@@H]1O` (stereo partly drawn), for which the growth inhibition was 3.52% (inactive).

With `C[C@H]1CC[C@@]2(O)C(C)(C)[C@@H]3CC[C@@]2(C)[C@H]1C3`, the growth inhibition is 12.7% (inactive).

`Fc1ccc2c(/C=C/c3cccnc3)c[nH]c2c1`: the growth inhibition is 5.3% (inactive).

`O=[N+]([O-])c1ccc2c(CCc3c[nH]c4ccccc34)c[nH]c2c1`: the growth inhibition was 48.7% (inactive).

As for `Cc1cc(C)n2nc(C(=O)NS(=O)(=O)c3c(C)cccc3OC(F)(F)F)nc2n1`, the growth inhibition was 0% (inactive).

Turning to `N=c1n(CCN2CCCCC2)c2ccccc2n1CC(O)COc1ccc(Cl)cc1Cl` (stereo not drawn), the growth inhibition was 25.3% (inactive).

In the case of `O=C1C=C(c2ccccc2)S(=O)(=O)c2ccccc21`, the growth inhibition was 12.3% (inactive).

With `Nc1nc(=O)c(Br)c(-c2ccccc2)[nH]1`, the growth inhibition is 0.62% (inactive).

Consider `N[C@H]1CCC[C@H]1C(=O)O`, for which the growth inhibition was 4.68% (inactive).

With `Cc1oncc1C(=O)Nc1ccc(C(F)(F)F)cc1`, the growth inhibition was 15.6% (inactive).

As to `CC(C)/N=c1\cc2n(-c3ccc(Cl)cc3)c3ccccc3nc-2cc1Nc1ccc(Cl)cc1`, the growth inhibition is 24.6% (inactive).

Take `Cc1c(N)cccc1Cn1ccc(OCCc2cccs2)cc1=O`: the growth inhibition was 2.23% (inactive).

In the case of `Nc1nc2c(ncn2/C=C2/CC2(CO)CO)c(=O)[nH]1`, the growth inhibition was 1.28% (inactive).

Regarding `NC(=O)c1[nH]c2ccc(S(N)(=O)=O)cc2c1-c1ccccc1`, the growth inhibition is 34.5% (inactive).

With `Cc1ccccc1NC(=O)Nc1cccc([N+](=O)[O-])c1`, the growth inhibition was 12.4% (inactive).
